# In the supplement of paper PMC8728848:
# This is one part of a sample in which the strongest signals are shown more often than they occur.
# B1: YghJ (Escherichia coli), E3PJ90 (protein)
# chain: MNKKFKYKKSLLAAILSATLLAGCDGGGSGSSSDTPPVDSGTGSLPEVKPDPTPNPEPTPEPTPDPEPTPEPIPDPEPTPEPEPEPVPTKTGYLTLGGSQRVTGATCNGESSDGFTFKPGEDVTCVAGNTTIATFNTQSEAARSLRAVEKVSFSLEDAQELAGSDDKKSNAVSLVTSSNSCPANTEQVCLTFSSVIESKRFDSLYKQIDLAPEEFKKLVNEEVENNAATDKAPSTHTSPVVPVTTPGTKPDLNASFVSANAEQFYQYQPTEIILSEGRLVDSQGYGVAGVNYYTNSGRGVTGENGEFSFSWGEAISFGIDTFELGSVRGNKSTIALTELGDEVRGANIDQLIHRYSTTGQNNTRVVPDDVRKVFAEYPNVINEIINLSLSNGATLGEGEQVVNLPNEFIEQFNTGQAKEIDTAICAKTDGCNEARWFSLTTRNVNDGQIQGVINKLWGVDTNYKSVSKFHVFHDSTNFYGSTGNARGQAVVNISNAAFPILMARNDKNYWLAFGEKRAWDKNELAYITEAPSIVRPENVTRETASFNLPFISLGQVGDGKLMVIGNPHYNSILRCPNGYSWNGGVNKDGQCTLNSDPDDMKNFMENVLRYLSNDRWLPDAKSSMTVGTNLETVYFKKHGQVLGNSAPFAFHKDFTGITVKPMTSYGNLNPDEVPLLILNGFEYVTQWGSDPYSIPLRADTSKPKLTQQDVTDLIAYMNKGGSVLIMENVMSNLKEESASGFVRLLDAAGLSMALNKSVVNNDPQGYPDRVRQRRSTPIWVYERYPAVDGKPPYTIDDTTKEVIWKYQQENKPDDKPKLEVASWQEEVEGKQVTQFAFIDEADHKTPESLAAAKQRILDAFPGLEVCKDSDYHYEVNCLEYRPGTDVPVTGGMYVPQYTQLDLSADTAKAMLQAADLGTNIQRLYQHELYFRTNGRQGERLNSVDLERLYQNMSVWLWNETKYRYEEGKEDELGFKTFTEFLNCYTNNAYVGTQCSAELKKSLIDNKMIYGEESSKAGMMNPSYPLNYMEKPLTRLMLGRSWWDLNIKVDVEKYPGVVNTNGETVTQNINLYSAPTKWFAGNMQSTGLWAPAQQEVSIESKSTVPVTVTVALADDLTGREKHEVSLNRPPRVTKTYDLKANDKVTFKVPYGGLIYIKGDSKEVQSADFTFTGVVKAPFYKDGKWQHDLNSPAPLGELESASFVYTTPKKNLNASNYTGGLEQFANDLDTFASSMNDFYGRDSEDGKHRMFTYKNLPGHKHRFANDVQISIGDAHSGYPVMNSSFSPNSTTLPTTPLNDWLIWHEVGHNAAETPLTVPGATEVANNVLALYMQDRYLGKMNRVADDITVAPEYLEESNGQAWARGGAGDRLLMYAQLKEWAEKNFDIKKWYPDGTPLPEFYSEREGMKGWNLFQLMHRKARGDEVSNDKFGGKNYCAESNGNAADTLMLCASWVAQTDLSEFFKKWNPGANAYQLPGASEMSFEGGVSQSAYNTLASLDLPKPEQGPETINQVTEHKMSAE
# Legend:
# Assay in all cases: glycan array binding signal (z-score within array); higher = stronger binding
# Conditions in all cases: glycan notation: IUPAC condensed, linker removed
# [1] = biological target: Fuc(a1-2)Gal(b1-3)GalNAc(a1-3)[Fuc(a1-2)]Gal(b1-4)GlcNAc
# In short: (§1)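 From the Consortium for Functional Glycomics database, 3228 arrays were curated, keeping only those whose protein sequence was available. Binding is given as a within-array Z-score averaged across arrays sharing a protein sequence and across linkers. Negative Z-scores can be read as non-binding.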
# [2] = biological target: Fuc(a1-2)Gal(b1-3)GlcNAc(b1-3)Gal(b1-4)Glc
# In short: as §1
# [3] = biological target: Fuc(a1-2)Gal(b1-3)GlcNAc6S
# In short: as §1
# [4] = biological target: Fuc(a1-2)Gal(b1-4)GlcNAc(b1-2)Man(a1-3)[Fuc(a1-2)Gal(b1-4)GlcNAc(b1-2)Man(a1-6)]Man(b1-4)GlcNAc(b1-4)[Fuc(a1-6)]GlcNAc
# In short: as §1
# [5] = biological target: Fuc(a1-2)Gal6S(b1-3)GlcNAc6S
# In short: as §1
# [6] = biological target: Fuc(a1-2)[Gal(a1-3)]Gal(b1-4)GlcNAc(b1-2)Man
# In short: as §1
# [7] = biological target: Fuc(a1-2)[GalNAc(a1-3)]Gal(b1-3)GalNAc(a1-3)[Fuc(a1-2)]Gal(b1-4)GlcNAc
# In short: as §1
# [8] = biological target: Fuc(a1-2)[GalNAc(a1-3)]Gal(b1-3)GlcNAc(b1-2)Man(a1-3)[Fuc(a1-2)[GalNAc(a1-3)]Gal(b1-3)GlcNAc(b1-2)Man(a1-6)]Man(b1-4)GlcNAc(b1-4)GlcNAc
# In short: as §1
# [9] = biological target: Fuc(a1-2)[GalNAc(a1-3)]Gal(b1-4)GlcNAc(b1-6)GalNAc
# In short: as §1
# [10] = biological target: Fuc(a1-3)[Gal(b1-4)]GlcNAc(b1-3)Gal(b1-3)[Fuc(a1-4)]GlcNAc
# In short: as §1
# [11] = biological target: Fuc(a1-3)[GalNAc(b1-4)]GlcNAc6S
# In short: as §1
# [12] = biological target: Gal(a1-3)Gal(b1-3)GlcNAc(b1-6)GalNAc
# In short: as §1
# [13] = biological target: Gal(a1-3)Gal(b1-4)[Fuc(a1-3)]GlcNAc
# In short: as §1
# [14] = biological target: Gal(b1-3)GalNAc(b1-4)[Neu5Ac(a2-3)]Gal(b1-4)Glc
# In short: as §1
# [15] = biological target: Gal(b1-3)GlcNAc(b1-3)Gal(b1-4)GlcNAc(b1-6)[Gal(b1-3)GlcNAc(b1-3)]Gal(b1-4)Glc
# In short: as §1
# [16] = biological target: Gal(b1-3)GlcNAc(b1-3)Gal(b1-4)[Fuc(a1-3)]GlcNAc
# In short: as §1
# [17] = biological target: Gal(b1-4)GlcNAc(b1-2)Man(a1-3)[Gal(b1-4)GlcNAc(b1-2)Man(a1-6)]Man(b1-4)GlcNAc(b1-4)[Fuc(a1-6)]GlcNAc
# In short: as §1
# [18] = biological target: Gal(b1-4)GlcNAc(b1-2)[Gal(b1-4)GlcNAc(b1-6)]Man(a1-6)[Gal(b1-4)GlcNAc(b1-2)Man(a1-3)]Man(b1-4)GlcNAc(b1-4)GlcNAc
# In short: as §1
# [19] = biological target: Gal(b1-4)GlcNAc(b1-3)Gal(b1-4)Glc
# In short: as §1
# [20] = biological target: Gal(b1-4)GlcNAc(b1-3)Gal(b1-4)GlcNAc(b1-3)Gal(b1-4)GlcNAc(b1-2)Man(a1-3)[Gal(b1-4)GlcNAc(b1-3)Gal(b1-4)GlcNAc(b1-3)Gal(b1-4)GlcNAc(b1-2)Man(a1-6)]Man(b1-4)GlcNAc(b1-4)GlcNAc
# In short: as §1
# [21] = biological target: Gal(b1-4)GlcNAc(b1-3)Gal(b1-4)GlcNAc(b1-3)Gal(b1-4)GlcNAc(b1-3)Gal(b1-4)GlcNAc(b1-2)Man(a1-3)[Gal(b1-4)GlcNAc(b1-3)Gal(b1-4)GlcNAc(b1-3)Gal(b1-4)GlcNAc(b1-3)Gal(b1-4)GlcNAc(b1-2)Man(a1-6)]Man(b1-4)GlcNAc(b1-4)GlcNAc
# In short: as §1
# [22] = biological target: Gal(b1-4)GlcNAc(b1-3)Gal(b1-4)GlcNAc(b1-3)Gal(b1-4)GlcNAc(b1-3)Gal(b1-4)GlcNAc(b1-2)Man(a1-3)[Gal(b1-4)GlcNAc(b1-3)Gal(b1-4)GlcNAc(b1-3)Gal(b1-4)GlcNAc(b1-3)Gal(b1-4)GlcNAc(b1-2)Man(a1-6)]Man(b1-4)GlcNAc(b1-4)[Fuc(a1-6)]GlcNAc
# In short: as §1
# [23] = biological target: Gal(b1-4)GlcNAc(b1-3)Gal(b1-4)GlcNAc(b1-6)[Gal(b1-3)]GalNAc
# In short: as §1
# [24] = biological target: Gal(b1-4)GlcNAc(b1-6)GalNAc
# In short: as §1
binder,measurement,setting,value
B1,glycan array binding signal (z-score),[1],-1.47
same,glycan array binding signal (z-score),[2],-0.678
same,glycan array binding signal (z-score),[3],2.47
same,glycan array binding signal (z-score),[4],-0.129
same,glycan array binding signal (z-score),[5],3.49
same,glycan array binding signal (z-score),[6],-1.3
same,glycan array binding signal (z-score),[7],-0.92
same,glycan array binding signal (z-score),[8],0.546
same,glycan array binding signal (z-score),[9],0.95
same,glycan array binding signal (z-score),[10],2.74
same,glycan array binding signal (z-score),[11],0.125
same,glycan array binding signal (z-score),[12],0.282
same,glycan array binding signal (z-score),[13],-2.21
same,glycan array binding signal (z-score),[14],-0.276
same,glycan array binding signal (z-score),[15],1.23
same,glycan array binding signal (z-score),[16],2.4
same,glycan array binding signal (z-score),[17],2.37
same,glycan array binding signal (z-score),[18],0.576
same,glycan array binding signal (z-score),[19],0.172
same,glycan array binding signal (z-score),[20],0.559
same,glycan array binding signal (z-score),[21],-0.172
same,glycan array binding signal (z-score),[22],2.84
same,glycan array binding signal (z-score),[23],-0.193
same,glycan array binding signal (z-score),[24],-0.103
